Measured values from the supplement of paper PMC10849652.
About 7,900 targets were measured; listed, in parts, are those with a hit and a random draw of the rest. About 0.6% of all pairs of compound and target were hits. Unmarked numbers belong to inactive results.

What was measured:
Assay in all cases: log2 fold change, soluble protein after heating vs DMSO (PISA); higher = thermal stabilisation; K562 cells, 10 uM, 30 min; active = over 0.2 and 3.5 SD of the protein, either way, in both replicates (recomputed)
[1] = compound: CC1=C(C=C(C=C1)NC(=O)C2=CC(=CC=C2)C(C)(C)C#N)NC3=CC4=C(C=C3)N=CN(C4=O)C
Method in brief: (§1)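 Thermal stability values are relative to control samples and come from duplicates. They are expressed as log2 fold changes. For measurement, K562 cells (2×10^6 cells/mL) received 10 μM compound for 30 min, and aliquots were heated for 3 min over 48°C-58°C, pooled, and extracted at 4°C in PBS with 0.5% NP-40. Soluble protein, the supernatant after 21,000xg for 90 min, was quantified by TMTpro 16plex LC-MS/MS with equalised channel sums.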

[2] = compound: CC1=C(C=C(C=C1)NC(=O)C2=CC(=CC=C2)N(C)C)NC(=O)C3=CC=C(C=C3)O
Method in brief: as §1

[3] = compound: CC1=CC=C(C=C1)SC2=C3C=C(SC3=CN=C2)C(=O)N
Method in brief: as §1

Nexturastat A = compound: CCCCN(Cc1ccc(C(=O)NO)cc1)C(=O)Nc1ccccc1 [Nexturastat A]
Method in brief: as §1

vemurafenib = compound: CCCS(=O)(=O)Nc1ccc(F)c(C(=O)c2c[nH]c3ncc(-c4ccc(Cl)cc4)cc23)c1F [vemurafenib]
Method in brief: as §1

[4] = compound: CCCS(=O)(=O)Nc1ccc(F)c(C(=O)c2c[nH]c3ncc(Cl)cc23)c1F
Method in brief: as §1

[5] = compound: CCCc1cc(C)[nH]c(=O)c1CNC(=O)c1cc(-c2ccnc(N3CCN(C)CC3)c2)cc2c1cnn2C(C)C
Method in brief: as §1

barasertib = compound: CCN(CCCOc1ccc2c(Nc3cc(CC(=O)Nc4cccc(F)c4)[nH]n3)ncnc2c1)CCOP(=O)(O)O [barasertib]
Method in brief: as §1

[6] = compound: CC1=NC(=CC=C1)C2=C(N=C(N2)C(C)(C)C)C3=CC4=NC=CN=C4C=C3
Method in brief: as §1

givinostat = compound: CCN(CC)Cc1ccc2cc(COC(=O)Nc3ccc(C(=O)NO)cc3)ccc2c1 [givinostat]
Method in brief: as §1

Chain of UniProt O95273 (O95273 whole entry, looked up): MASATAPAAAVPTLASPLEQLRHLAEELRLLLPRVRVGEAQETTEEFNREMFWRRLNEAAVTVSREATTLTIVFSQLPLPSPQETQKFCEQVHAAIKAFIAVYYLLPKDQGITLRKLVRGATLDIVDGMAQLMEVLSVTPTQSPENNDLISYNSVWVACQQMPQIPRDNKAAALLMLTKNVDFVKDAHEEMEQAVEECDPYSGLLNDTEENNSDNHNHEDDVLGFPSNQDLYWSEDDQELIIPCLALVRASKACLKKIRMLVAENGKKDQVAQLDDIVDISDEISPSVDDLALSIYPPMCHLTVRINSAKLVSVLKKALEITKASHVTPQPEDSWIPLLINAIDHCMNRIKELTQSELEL
Chain of UniProt Q00537 (Q00537 whole entry, looked up): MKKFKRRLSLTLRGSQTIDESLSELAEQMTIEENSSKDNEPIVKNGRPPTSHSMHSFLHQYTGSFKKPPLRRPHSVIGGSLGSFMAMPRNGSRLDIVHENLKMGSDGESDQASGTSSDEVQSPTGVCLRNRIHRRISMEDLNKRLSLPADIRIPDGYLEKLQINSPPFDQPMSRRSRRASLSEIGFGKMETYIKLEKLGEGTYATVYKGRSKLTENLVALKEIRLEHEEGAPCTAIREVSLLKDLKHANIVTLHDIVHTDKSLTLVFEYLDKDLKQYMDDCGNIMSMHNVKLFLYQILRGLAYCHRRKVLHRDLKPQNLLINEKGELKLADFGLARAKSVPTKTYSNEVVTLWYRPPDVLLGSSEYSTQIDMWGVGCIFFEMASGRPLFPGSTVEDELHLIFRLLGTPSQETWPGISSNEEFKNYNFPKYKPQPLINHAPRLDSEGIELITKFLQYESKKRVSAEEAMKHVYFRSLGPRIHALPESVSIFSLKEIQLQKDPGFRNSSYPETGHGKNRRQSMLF
Chain of UniProt Q6UUV9 (Q6UUV9 whole entry, looked up): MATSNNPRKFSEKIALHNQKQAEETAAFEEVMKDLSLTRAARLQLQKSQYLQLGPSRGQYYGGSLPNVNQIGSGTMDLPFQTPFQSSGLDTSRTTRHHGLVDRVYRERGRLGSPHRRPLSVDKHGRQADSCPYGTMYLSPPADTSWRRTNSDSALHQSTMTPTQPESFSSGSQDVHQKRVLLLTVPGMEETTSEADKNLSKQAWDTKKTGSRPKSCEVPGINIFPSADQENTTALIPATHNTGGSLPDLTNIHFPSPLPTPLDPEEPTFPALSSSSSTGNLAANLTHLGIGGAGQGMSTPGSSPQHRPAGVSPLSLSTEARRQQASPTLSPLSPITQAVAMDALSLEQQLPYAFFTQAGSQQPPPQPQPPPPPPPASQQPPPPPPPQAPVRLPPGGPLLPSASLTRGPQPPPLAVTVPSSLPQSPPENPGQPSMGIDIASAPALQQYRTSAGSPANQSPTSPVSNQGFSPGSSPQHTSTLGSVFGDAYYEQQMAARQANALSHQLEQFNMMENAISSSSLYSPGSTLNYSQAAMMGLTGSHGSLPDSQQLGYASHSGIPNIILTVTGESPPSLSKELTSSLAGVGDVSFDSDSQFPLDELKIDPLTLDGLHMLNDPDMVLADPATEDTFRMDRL
Chain of UniProt P19397 (P19397 whole entry, looked up): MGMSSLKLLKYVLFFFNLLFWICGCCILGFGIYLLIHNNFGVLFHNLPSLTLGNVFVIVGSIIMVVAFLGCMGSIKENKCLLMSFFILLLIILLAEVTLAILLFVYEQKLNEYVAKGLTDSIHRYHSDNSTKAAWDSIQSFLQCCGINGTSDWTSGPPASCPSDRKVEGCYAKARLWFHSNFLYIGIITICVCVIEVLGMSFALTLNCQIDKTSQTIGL
Chain of UniProt Q6UUV7 (Q6UUV7 whole entry, looked up): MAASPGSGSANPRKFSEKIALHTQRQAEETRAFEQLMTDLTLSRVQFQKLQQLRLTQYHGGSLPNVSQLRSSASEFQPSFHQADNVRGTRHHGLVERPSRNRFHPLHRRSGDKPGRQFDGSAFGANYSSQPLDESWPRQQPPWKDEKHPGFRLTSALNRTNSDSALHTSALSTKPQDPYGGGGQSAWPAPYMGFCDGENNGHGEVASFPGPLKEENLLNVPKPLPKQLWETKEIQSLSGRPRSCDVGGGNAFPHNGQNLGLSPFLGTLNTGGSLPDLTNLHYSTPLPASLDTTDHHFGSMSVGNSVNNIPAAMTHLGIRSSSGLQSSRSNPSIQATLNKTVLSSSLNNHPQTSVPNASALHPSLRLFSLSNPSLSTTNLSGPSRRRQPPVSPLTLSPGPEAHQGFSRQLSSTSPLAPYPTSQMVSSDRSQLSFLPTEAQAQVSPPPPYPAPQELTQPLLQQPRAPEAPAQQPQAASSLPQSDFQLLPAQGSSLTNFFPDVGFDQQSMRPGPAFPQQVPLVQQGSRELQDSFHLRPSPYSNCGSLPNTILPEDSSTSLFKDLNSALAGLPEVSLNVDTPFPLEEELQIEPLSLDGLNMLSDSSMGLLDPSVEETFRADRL
Chain of UniProt Q9BWU1 (Q9BWU1 whole entry, looked up): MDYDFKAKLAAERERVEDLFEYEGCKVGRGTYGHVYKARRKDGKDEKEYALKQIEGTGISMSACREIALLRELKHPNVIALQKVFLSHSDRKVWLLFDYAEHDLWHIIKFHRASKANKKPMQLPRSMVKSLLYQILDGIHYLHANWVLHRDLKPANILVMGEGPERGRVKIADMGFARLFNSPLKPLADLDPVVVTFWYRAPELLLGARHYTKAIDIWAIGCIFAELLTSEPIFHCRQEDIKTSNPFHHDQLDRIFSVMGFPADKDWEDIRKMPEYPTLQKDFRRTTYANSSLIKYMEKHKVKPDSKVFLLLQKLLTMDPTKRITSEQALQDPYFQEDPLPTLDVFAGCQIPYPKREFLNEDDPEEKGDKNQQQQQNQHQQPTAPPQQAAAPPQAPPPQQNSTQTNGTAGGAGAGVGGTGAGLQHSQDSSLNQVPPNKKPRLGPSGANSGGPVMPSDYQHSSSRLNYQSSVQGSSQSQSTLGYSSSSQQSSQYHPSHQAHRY
Chain of UniProt Q5BKX5 (Q5BKX5 whole entry, looked up): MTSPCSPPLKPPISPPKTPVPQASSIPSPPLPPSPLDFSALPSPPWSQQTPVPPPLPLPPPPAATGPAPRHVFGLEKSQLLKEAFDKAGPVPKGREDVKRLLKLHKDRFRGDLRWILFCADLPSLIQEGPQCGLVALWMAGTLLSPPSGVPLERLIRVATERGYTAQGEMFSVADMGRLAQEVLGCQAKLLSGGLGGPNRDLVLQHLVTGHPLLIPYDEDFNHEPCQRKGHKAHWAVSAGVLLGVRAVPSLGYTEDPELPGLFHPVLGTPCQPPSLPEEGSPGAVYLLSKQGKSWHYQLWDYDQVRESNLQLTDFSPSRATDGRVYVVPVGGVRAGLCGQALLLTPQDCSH
Chain of UniProt Q92851 (Q92851 whole entry, looked up): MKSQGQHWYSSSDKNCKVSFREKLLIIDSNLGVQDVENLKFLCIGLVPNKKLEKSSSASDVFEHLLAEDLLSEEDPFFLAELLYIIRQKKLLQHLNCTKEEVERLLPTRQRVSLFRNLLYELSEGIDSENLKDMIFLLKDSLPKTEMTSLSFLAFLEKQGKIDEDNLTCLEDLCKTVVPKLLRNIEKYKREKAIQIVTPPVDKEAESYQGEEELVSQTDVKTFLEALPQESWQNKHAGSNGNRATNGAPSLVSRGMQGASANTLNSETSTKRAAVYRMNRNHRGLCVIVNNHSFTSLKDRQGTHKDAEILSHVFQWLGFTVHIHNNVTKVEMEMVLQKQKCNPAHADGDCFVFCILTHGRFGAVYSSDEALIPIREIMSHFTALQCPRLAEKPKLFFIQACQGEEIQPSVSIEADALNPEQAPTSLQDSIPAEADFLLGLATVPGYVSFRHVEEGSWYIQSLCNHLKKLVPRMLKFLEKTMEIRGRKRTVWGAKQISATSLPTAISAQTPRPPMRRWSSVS
Chain of UniProt O43529 (O43529 whole entry, looked up): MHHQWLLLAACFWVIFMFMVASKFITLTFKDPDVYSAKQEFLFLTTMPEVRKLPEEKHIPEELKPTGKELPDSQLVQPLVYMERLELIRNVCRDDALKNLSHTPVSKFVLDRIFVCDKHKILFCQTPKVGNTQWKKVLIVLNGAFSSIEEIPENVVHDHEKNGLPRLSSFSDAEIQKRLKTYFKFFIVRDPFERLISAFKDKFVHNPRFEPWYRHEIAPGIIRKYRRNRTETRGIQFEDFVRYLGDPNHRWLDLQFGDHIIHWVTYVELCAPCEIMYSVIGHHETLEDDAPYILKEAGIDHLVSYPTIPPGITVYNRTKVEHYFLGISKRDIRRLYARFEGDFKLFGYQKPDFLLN
Chain of UniProt Q9Y2V0 (Q9Y2V0 whole entry, looked up): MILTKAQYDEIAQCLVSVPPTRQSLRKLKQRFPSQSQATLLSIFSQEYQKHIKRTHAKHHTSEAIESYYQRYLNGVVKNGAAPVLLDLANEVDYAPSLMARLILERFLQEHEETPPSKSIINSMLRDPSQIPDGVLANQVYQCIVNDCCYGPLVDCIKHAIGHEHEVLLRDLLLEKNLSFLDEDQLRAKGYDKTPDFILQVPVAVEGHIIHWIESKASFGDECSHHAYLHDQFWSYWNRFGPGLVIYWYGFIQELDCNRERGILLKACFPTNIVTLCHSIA
Chain of UniProt P15954 (P15954 whole entry, looked up): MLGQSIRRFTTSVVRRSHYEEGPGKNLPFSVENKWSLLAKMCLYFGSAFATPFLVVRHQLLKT
Chain of UniProt P60033 (P60033 whole entry, looked up): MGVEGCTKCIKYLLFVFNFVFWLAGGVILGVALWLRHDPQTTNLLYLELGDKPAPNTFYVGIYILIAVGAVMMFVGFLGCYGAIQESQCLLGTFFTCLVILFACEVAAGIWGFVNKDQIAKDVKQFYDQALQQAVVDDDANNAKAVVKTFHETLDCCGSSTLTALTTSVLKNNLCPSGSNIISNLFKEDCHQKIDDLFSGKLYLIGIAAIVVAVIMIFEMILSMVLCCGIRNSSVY
Chain of UniProt Q14061 (Q14061 whole entry, looked up): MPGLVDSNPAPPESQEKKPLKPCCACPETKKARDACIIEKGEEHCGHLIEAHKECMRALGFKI
Chain of UniProt P61024 (P61024 whole entry, looked up): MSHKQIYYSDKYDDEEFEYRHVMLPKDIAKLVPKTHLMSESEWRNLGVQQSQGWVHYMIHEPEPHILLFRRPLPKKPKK

Row | Target | log2 fold change [1] | log2 fold change [2] | log2 fold change [3] | log2 fold change (Nexturastat A) | log2 fold change (vemurafenib) | log2 fold change [4] | log2 fold change [5] | log2 fold change (barasertib) | log2 fold change [6] | log2 fold change (givinostat)
1 | CRTC3 (UniProt Q6UUV7) | -0.017 | 0.087 | 0.033 | -0.049 | -0.093 | 0.144 | -0.543 (active) | 0.035 | – | –
2 | CENPE (UniProt Q02224) | -0.018 | 0.063 | 0.022 | – | 0.047 | -0.108 | – | -0.1 | -0.096 | 0.285
3 | COG2 (UniProt Q14746) | -0.064 | 0 | – | 0.432 | – | – | -0.59 | – | 0.096 | 0.048
4 | COX17 (UniProt Q14061) | -0.015 | -0.358 | – | 0 | 0.029 | – | 0.025 | – | 0.024 | 0.029
5 | C19orf54 (UniProt Q5BKX5) | 0.096 | -0.053 | 0.127 | -0.025 | -0.118 | 0.077 | – | – | -0.104 | 0.044
6 | C19orf53 (UniProt Q9UNZ5) | 0.056 | 0.016 | -0.065 | 0.184 | -0.189 | -0.044 | 0.146 | -0.096 | -0.196 | 0.021
7 | CCNDBP1 (UniProt O95273) | -0.104 | 0.027 | – | – | -0.074 | – | -0.091 | 0.088 | – | -0.046
8 | CCNT2 (UniProt O60583) | 0.092 | 0.042 | -0.057 | 0.348 | – | -0.031 | 0.211 | – | – | –
9 | CORO2A (UniProt Q92828) | 0.014 | 0.157 | 0.01 | – | 0.063 | 0.054 | 0.026 | 0.065 | – | 0.002
10 | CKS1B (UniProt P61024) | -0.043 | -0.094 | -0.121 | -0.005 | 0.056 | -0.17 | -0.38 | 0.029 | 0.036 | -0.034
11 | CRYM-AS1 (UniProt A6NIL9) | 0.239 | -0.066 | – | 0.332 | 0.161 | – | -0.049 | -0.036 | -0.224 | 0.189
12 | CRTC1 isoform 2 (UniProt Q6UUV9) | -0.001 | 0.195 | -0.086 | 0.24 | -0.035 | 0.051 | – | 0.015 | 0.073 | 0.158
13 | C15orf41 (UniProt Q9Y2V0) | 0.022 | -0.026 | -0.017 | -0.006 | 0.015 | 0.032 | – | – | -0.002 | -0.012
14 | CMTM3 (UniProt Q96MX0) | 0.052 | – | 0.117 | -0.119 | 0 | 0.001 | -0.024 | 0.098 | -0.027 | -0.016
15 | CDK17 isoform 2 (UniProt Q00537) | 0.105 | – | 0.061 | 0.172 | -0.098 | -0.085 | 0.042 | 0.055 | -0.051 | 0.003
16 | CDK12 (UniProt Q9NYV4) | 0.049 | -0.001 | -0.079 | 0.278 | -0.047 | -0.002 | 0.104 | -0.083 | -0.077 | 0.026
17 | CD53 (UniProt P19397) | -0.062 | -0.099 | -0.13 | -0.006 | -0.035 | -0.182 | -0.092 | -0.102 | -0.095 | -0.006
18 | CHST10 (UniProt O43529) | 0.067 | -0.096 | -0.092 | 0.05 | – | -0.015 | -0.097 | -0.025 | -0.052 | 0.069
19 | CASP10 isoform 4 (UniProt Q92851) | 0.015 | 0.026 | 0.085 | 0.125 | -0.015 | 0.014 | 0.034 | 0.121 | 0 | –
20 | CD81 (UniProt P60033) | 0.039 | 0.112 | 0.069 | -0.027 | 0.156 | -0.08 | -0.06 | -0.008 | 0.054 | 0.016
21 | COX7C (UniProt P15954) | -0.057 | -0.187 | -0.01 | 0.027 | -0.018 | -0.085 | 0.143 | 0.061 | 0.088 | -0.271
22 | CHPT1 (UniProt Q8WUD6) | 0.088 | 0.055 | 0.132 | 0.114 | – | 0.051 | 0.047 | – | – | –
23 | CDK19 (UniProt Q9BWU1) | -0.032 | 0.212 | 0.246 | -0.039 | 0.057 | -0.026 | -0.109 | – | – | -0.133
